High-throughput results (PubChem)
pPAFAH FP inh: pPAFAH enzyme inhibitors, primary screen, biochemical, fluorescence polarization, human | 1.5% of 330,000 active | AID 463082, 2010 | recombinant pPAFAH, FP-rhodamine probe fluorescence polarization | Platelet-activating factor acetylhydrolase (Homo sapiens), Q13093 | inhibition, % at 3.39 µM;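 active = inhibition above the mean inhibition across the screen plus 3 SD, cut at about 25% in these data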;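 also: inhibitors block binding of the rhodamine activity-based probe so polarization drops; 0% = enzyme with DMSO and 100% = wells lacking pPAFAH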
Target sequence (Q13093 whole entry, looked up): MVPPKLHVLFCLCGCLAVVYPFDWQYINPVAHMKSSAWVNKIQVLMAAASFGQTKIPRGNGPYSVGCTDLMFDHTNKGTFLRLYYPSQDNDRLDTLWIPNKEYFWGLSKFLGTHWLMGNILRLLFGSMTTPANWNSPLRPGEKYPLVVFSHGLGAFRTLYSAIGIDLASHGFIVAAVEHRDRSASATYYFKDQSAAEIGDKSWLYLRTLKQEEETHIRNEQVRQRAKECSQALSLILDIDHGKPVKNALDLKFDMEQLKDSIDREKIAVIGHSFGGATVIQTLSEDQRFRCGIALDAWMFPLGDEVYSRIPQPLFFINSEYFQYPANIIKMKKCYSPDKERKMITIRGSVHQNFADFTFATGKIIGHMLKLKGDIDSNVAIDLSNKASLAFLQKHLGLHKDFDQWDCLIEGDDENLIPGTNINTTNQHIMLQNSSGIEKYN
TCR-CD3 inh: inhibitors of human TCR-CD3 interaction, primary screen, biochemical, fluorescence, TAMRA-labeled TCR probe | 0.37% of 360,000 active | T-cell receptor (TCR) | inhibition, % at 9.4 µM | AID 651800, 2012; in the data active = inhibition above about 19%;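 also: recombinant mutant TCR 2C K166C tagged with TAMRA read by polarization; 0% = receptor in buffer alone and 100% = receptor with positive control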
PAFAH2 FP inh: PAFAH2 enzyme inhibitors, primary screen, biochemical, fluorescence polarization, human; Platelet-activating factor acetylhydrolase 2, cytoplasmic (Homo sapiens), Q99487; recombinant PAFAH2, FP-rhodamine activity probe; inhibition, % at 3.39 µM; 0.99% of 340,000 active; AID 492956, 2010;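 active = inhibition above the mean over all tested compounds plus 3 SD, cut at about 30% in these data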;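 also: inhibitors block probe labeling of enzyme so polarization drops; 0% = enzyme with DMSO and 100% = wells lacking PAFAH2 protein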
PAFAH1B2 inh: PAFAH1B2 enzyme inhibitors, primary screen, biochemical, fluorescence polarization, human; Platelet-activating factor acetylhydrolase IB subunit alpha2 (Homo sapiens), P68402; 1.2% of 340,000 active; inhibition, % at 3.39 µM; recombinant PAFAH1B2, FP-rhodamine activity probe;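 active = inhibition above the mean of all tested compounds plus 3 SD, cut at about 24% in these data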;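 also: 0% = enzyme with DMSO and 100% = wells lacking PAFAH1B2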
PAFAH1B3 FP inh: PAFAH1B3 enzyme inhibitors, primary screen, biochemical, fluorescence polarization, human | Platelet-activating factor acetylhydrolase IB subunit alpha1 (Homo sapiens), Q15102 | recombinant PAFAH1B3, FP-rhodamine probe | inhibition, % at 3.39 µM | 0.28% of 340,000 active;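 active = inhibition above the screen-wide average of all tested compounds plus 3 SD, cut at about 25% in these data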;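 also: 0% = enzyme with DMSO only and 100% = wells lacking PAFAH1B3 protein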
PAFAH1B3 confirm: PAFAH1B3 enzyme inhibitors, confirmation, biochemical, fluorescence polarization, human. inhibition, % at 3.39 µM. 30% of 390 active. shares compounds with PAFAH1B3 FP inh. recombinant PAFAH1B3, FP-Rh activity-based probe;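 active = average inhibition over triplicate runs above the hit cutoff set in the earlier primary screen, cut at about 25% in these data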;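 also: 0% = enzyme with DMSO and 100% = wells lacking PAFAH1B3 protein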
The depositor's hits bear a star; . = not tested or not shown. An excerpt weighted towards active compounds, which were near 2.7% of everything screened.

SMILES | pPAFAH FP inh | TCR-CD3 inh | PAFAH2 FP inh | PAFAH1B2 inh | PAFAH1B3 FP inh | PAFAH1B3 confirm
O=c1c(O[C@H]2O[C@@H](CO)[C@H](O)[C@@H](O)[C@@H]2O)c(-c2ccc(O)cc2)oc2cc(O)cc(O)c12 | -2.7 | -7.9 | 1.6 | 3.4 | 1.8 | .
COCc1cc(=O)n2[nH]c(N)nc2n1 | -1.2 | 2.0 | -0.2 | 3.6 | 0.4 | .
c1ccc(CNc2c3ccccc3nc3ccccc23)cc1 | 1.2 | -3.2 | 7.8 | 3.9 | 2.2 | .
[O-][n+]1onc2c1CCc1nnc(-c3ccccc3)cc1-2 | 1.6 | 0.4 | 0.7 | 3.9 | 77.7* | 84.1*
O=C(C1=C(c2ccccc2)C(=O)c2ccccc2C1=O)c1ccccc1 | . | -4.2 | 7.7 | 11.5 | 58.2* | 25.6*
COc1ccc(S(=O)(=O)Nc2cc(SCC(=O)O)c(O)c3ccccc23)cc1 | 22.1 | 5.0 | 13.3 | 19.0 | 43.8* | 11.5
CCC(=O)NCCn1c(C)cc2ccccc21 | 2.0 | . | 1.0 | 1.1 | 0.0 | .
Oc1ccc(CCNc2c3ccccc3nc3ccccc23)cc1O | 18.1 | 21.0* | 13.9 | 15.3 | 39.9* | 33.0*
CCCCn1c(NC(=O)c2ccc(Br)o2)c(S(=O)(=O)c2ccccc2)c2nc3ccccc3nc21 | -0.7 | 5.0 | 17.5 | 21.8 | 49.6* | 8.8
Cc1nn(-c2ccc(F)cc2)c2nc(N)c(C#N)c(-c3ccc(O)c(O)c3)c12 | . | 12.5 | 4.6 | 14.1 | 36.4* | -3.0
CSc1nnc(-c2ccccc2)c(-c2ccccc2)n1 | -0.7 | 3.0 | 1.3 | -0.1 | 6.8 | .
C#CCOc1ccc(CNC[C@H]2O[C@@H](n3ccc(N)nc3=O)[C@H](O)[C@@H]2O)cc1 | . | 9.6 | . | . | . | .
COc1cc(-c2nc3c4ccccc4nc(=S)n3[nH]2)cc(OC)c1OC | 5.9 | 0.3 | -1.7 | 4.8 | 29.7* | 25.0
O=C(Cc1ccc(Cl)cc1)NCC(=O)N1CCC2(CC1)NCCc1[nH]cnc12 | . | -2.0 | . | . | . | .
Cc1ccc(/C(N)=N/OC(=O)CCC2CCCC2)cc1 | -2.1 | -0.1 | 5.9 | 7.3 | 4.8 | .
CCCC(=O)NC1=C(Cl)C(=O)c2ccccc2C1=O | . | -3.8 | 19.7 | 5.9 | 37.6* | 13.9
O=c1oc2cc(O)ccc2cc1-c1nc2c(s1)CCc1ccccc1-2 | 17.5 | -0.2 | 11.1 | 13.8 | 33.4* | 17.2
COc1ccc(C(=O)Nc2cc3c4c(c2)C(C)C(=O)N4CCC3)cc1OC (stereo unspecified) | 2.5 | 1.8 | 0.3 | 0.7 | -0.1 | .
CCN(CC)c1ccc(NC2=C(Cl)C(=O)c3ccccc3C2=O)cc1 | 10.2 | . | 28.2 | 6.3 | 25.8* | 35.6*
C[C@@H]1O[C@@H](Oc2c(-c3cc(O)c(O)c(O)c3)oc3cc(O)cc(O)c3c2=O)[C@H](O)[C@H](O)[C@H]1O | -0.8 | 3.3 | -40.3 | 5.2 | 44.1* | 21.9
CC(=O)c1ccc(N(C(=O)Cn2nnc3ccccc32)C(C(=O)NCc2ccccc2)c2ccccn2)cc1 (stereo unspecified) | -0.4 | -5.7 | -1.5 | 7.0 | 4.2 | .
COn1c(-c2ccccc2)nc2c1CCc1c-2no[n+]1[O-] | 5.4 | 6.7 | 1.9 | 4.2 | 26.0* | 27.4*
COc1ccc(/C=C2\C(=O)NC(=O)c3ccccc32)cc1OC | . | -6.2 | 0.6 | 2.0 | 40.0* | 15.9
CCNCC(=O)N1c2ccccc2CCc2ccc(NC(=O)OC(C)C)cc21 | 2.3 | -1.6 | -1.2 | -0.3 | 30.8* | 7.3
COC(=O)C1=C(C)N(C)C(=NCC2CC2)NC1c1ccc(F)cc1 (stereo unspecified) | . | -0.8 | . | . | . | .
N=c1sc2ccccc2n1-c1ccccc1 | 1.4 | . | 1.5 | 1.6 | -1.0 | .
COc1cccc(/C=N/NC(=O)c2ccc([N+](=O)[O-])cc2Cl)c1O | 6.0 | 2.5 | 10.1 | 3.1 | 27.3* | 14.8
O=C(Cn1ncc(Cl)c(Cl)c1=O)NC1CCCCC1 | -2.2 | -0.5 | 3.4 | 1.1 | 28.9* | 20.7
COc1cccc(C=NN2CCCCCC2)c1OC | . | 0.6 | -1.1 | 4.8 | 6.7 | .
C[C@@H]1CN(C(=O)OC(C)(C)C)CCN1c1ccc(N2CCS(=O)(=O)CC2)c(C#N)c1 | . | 4.1 | . | . | . | .
